# Laboratory results as given in PubChem BioAssay (NCATS).
# Inconclusive results are not listed. Entries that show only a call come without a potency. Calls of active or inactive are those of the source. Unless noted, calls follow the shape of the full dose curve.
# Legend:
# [1] = target: Estrogen receptor (Homo sapiens) (UniProt P03372); assay: qHTS assay for small molecule antagonists of estrogen receptor alpha signaling (AID 588513; active = well fitted curve in the direction sought with a large enough effect in the signal ratio, with a control signal flat, not every such curve was filed as active; the % refers to the signal ratio)
# Summary of the method: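 ER-alpha-UAS-bla GripTite HEK 293 cells in medium with 2% charcoal/dextran-treated FBS were preincubated 4 h at 37 C, dosed with compound (1:2 titration), stimulated with 0.5nM 17-beta-estradiol for 18 h, then read by CCF4 beta-lactamase fluorescence.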
# [2] = target: Estrogen receptor (Homo sapiens) (UniProt P03372); assay: qHTS assay for small molecule agonists of estrogen receptor alpha signaling (AID 588514); also: nearly all actives have a fitted effect of over 70% in size
# Summary of the method: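 ER-alpha-UAS-bla GripTite HEK293 cells, 5000/well in 2% charcoal/dextran-stripped FBS medium, treated with compound titrations 18 h at 37 C. CCF4 beta-lactamase read by fluorescence after 2 h RT; normalised to 20 nM 17-beta-estradiol (100%) and DMSO (0%), Hill fit for EC50 and efficacy.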
# [3] = target: Peroxisome proliferator-activated receptor gamma (Homo sapiens) (UniProt P37231); assay: qHTS assay for small molecule agonists of peroxisome proliferator-activated receptor gamma signaling (AID 588536; active = well fitted curve in the direction sought with a large enough effect in the signal ratio, with a control signal flat, not every such curve was filed as active; the % refers to the signal ratio)
# Summary of the method: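 Ratiometric blue/green fluorescence (405 nm excitation; 460 and 530 nm emission) from CCF4-loaded HEK293 reporter cells serves as signal. Exposure to test compounds lasts 16 h at 37 C in medium containing 1% charcoal/dextran-treated serum.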
# [4] = target: Vitamin D3 receptor (Homo sapiens) (UniProt P11473); assay: qHTS assay for small molecule antagonists of vitamin D receptor signaling (AID 588541);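 also: receptor activated by calcitriol during compound treatment; series mostly up to about 77 µM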
# Summary of the method: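 VDR-UAS-bla HEK293T cells (2000/well, 2% charcoal-stripped FBS) were treated with titrated compounds plus 1-alpha,25-dihydroxyvitamin D3 (50 nM or 3 nM final) for 16 h at 37 C. CCF4 beta-lactamase fluorescence was read; Hill fits gave IC50.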
# [5] = target: Vitamin D3 receptor (Homo sapiens) (UniProt P11473); assay: qHTS assay for small molecule agonists of vitamin D receptor signaling (AID 588543)
# Summary of the method: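 GeneBLAzer VDR-UAS-bla HEK293T cells in 2% charcoal-stripped FBS medium were dosed with compound titrations for 16 h at 37 °C; CCF4 β-lactamase readout (405 nm ex, 460/530 nm em). EC50 and efficacy from Hill fits, normalized to 50 nM calcitriol (100%) and DMSO (0%).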
# [6] = qHTS assay for small molecule agonists of retinoid X receptor alpha signaling (AID 588544); settings: HEK293T RXRa-UAS-bla, beta-lactamase reporter, 18 h; 530 nm emission; also: potency is read from the fitted curve at half-maximal effect
# [7] = target: Retinoic acid receptor RXR-alpha (Homo sapiens) (UniProt P19793); assay: as above
# [8] = target: Thyroid hormone receptor beta (Homo sapiens) (UniProt P10828); assay: qHTS assay for small molecule agonists of thyroid hormone receptor beta signaling (AID 588545)
# Summary of the method: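 In this cell-based screen, titrated compounds act on HEK 293 cells held in medium with 2% charcoal/dextran FBS, NEAA and pyruvate for 18 hrs at 37 C. Responses are expressed relative to T3 (10 nM) as 100% and basal DMSO as 0%.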
# [9] = qHTS assay for small molecule antagonists of retinoid X receptor alpha signaling (AID 588546; active = well fitted inhibition curve with a large enough effect in the signal ratio, with a control signal flat, not every such curve was filed as active; the % refers to the signal ratio;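 also: cells stimulated with 9-cis-retinoic acid as agonist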); settings: HEK293T RXRa-UAS-bla, beta-lactamase ratio, antagonist mode; measured here: W530 green channel, cytotoxicity proxy
# Summary of the method: (§1)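 Beta-lactamase reporter inhibition, read as CCF4 fluorescence ratio (ex 405, em 460/530 nm) after 2 h at RT. HEK293T UAS-bla cells, 2500/well, were stimulated with 9-cis-RA at 500 or 100 nM final alongside test compound for 18 h at 37 C.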
# [10] = target: Retinoic acid receptor RXR-alpha (Homo sapiens) (UniProt P19793); assay: as above; settings: HEK293T RXRa-UAS-bla, beta-lactamase ratio, antagonist mode
# Summary of the method: as §1
# [11] = qHTS assay for small molecule activators of the p53 signaling pathway (AID 651743; active = well fitted activation curve with a large enough effect in the signal ratio, not every such curve was filed as active; the % refers to the signal ratio; also: series mostly up to about 92 µM); settings: HCT-116 p53RE-bla, beta-lactamase FRET ratio, 16 h; activation: stronger effect = higher value
# Summary of the method: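 Cell-based beta-lactamase reporter (p53 response elements, HCT-116 background). After a 5-hour preincubation, cells received compound for 16 hours at 37 C; substrate development ran 2 hours at room temperature.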
# [12] = qHTS assay for environmental chemicals that activate the Aryl hydrocarbon Receptor (AhR) signaling pathway (AID 651777; active = well fitted curve in the direction sought with a large enough effect; an effect the other way counts as inactive or inconclusive; also: nearly all actives have a fitted effect of over 15% in size); settings: 1A2-DRE human hepatoma cells, luciferase, 24 h; activation: stronger effect = higher value
# Summary of the method: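 Concentration–response screening used 1,200 1A2-DRE cells per well, 24 hr compound exposure (37 C, 5% CO2), and One-Glo luminescence as the AhR-driven CYP1A2 reporter signal.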
# [13] = target: Peroxisome proliferator-activated receptor alpha (Homo sapiens) (UniProt Q07869); assay: qHTS assay for small molecule agonists of the peroxisome proliferator-activated receptor alpha (PPARalpha) signaling pathway (AID 651778; active = well fitted curve in the direction sought with a large enough effect; an effect the other way counts as inactive or inconclusive); settings: PathHunter PPARalpha complementation, chemiluminescence, 6 h; max response: stronger effect = higher value
# Summary of the method: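 Cells plated at 2,000/well and held overnight at 37 C, 5% CO2, then compound added by pin tool for 6 hr; after PathHunter detection reagent and 60 min at room temperature, chemiluminescence from enzyme complementation was read.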
# [14] = qHTS assay for small molecule agonists of the antioxidant response element (ARE) signaling pathway measured by Nrf2-dependant transcriptional activity (AID 720636; active = well fitted curve in the direction sought with a large enough effect in the repeat runs; an effect the other way counts as inactive or inconclusive;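 also: HepG2 cells with an ARE-driven luciferase reporter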)
# Summary of the method: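 Attachment 6 hr at 37 C, then compound versus DMSO vehicle for 16 hr in ARE-luc HepG2 cells (1% dialyzed FBS); luminescence recorded 30 min after ONE-Glo addition at room temperature.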
# [15] = qHTS assay for small molecule agonists of the antioxidant response element (ARE) signaling pathway measured by Nrf2-dependant transcriptional activity - cell viability counter screen (AID 720653; active = well fitted curve in the direction sought with a large enough effect in the repeat runs; an effect the other way counts as inactive or inconclusive); settings: ARE-bla HepG2 viability, CellTiter-Glo ATP luminescence, 16 h; max response: stronger effect = lower value
# Summary of the method: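 ARE-bla HepG2 cells (2,000/well) rested 5 hrs at 37C/5% CO2, then exposed to compounds in DMSO for 16 hrs. Viability was read in the same wells as intracellular ATP by luminescence, 30 min at room temperature after reagent addition.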
# [16] = qHTS assay for cell viability of HEK293 cells (AID 743288; active = well fitted curve in the direction sought with a large enough effect; an effect the other way counts as inactive or inconclusive; also: nearly all actives have a fitted effect of over 50% in size); settings: ATP luminescence (CellTiter-Glo), 18 h; max response: stronger effect = lower value
# Summary of the method: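 Parental HEK293 cells were seeded at 2,000 cells/well, rested at least 5 h at 37 C, then exposed to compounds in DMSO for 18 h at 37 C. Viability was read as ATP-dependent luciferase luminescence after 30 min at room temperature.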
# [17] = qHTS assay for cell viability of the p53RE-bla HCT-116 cell line (AID 743292; active = well fitted curve in the direction sought with a large enough effect; an effect the other way counts as inactive or inconclusive; also: nearly all actives have a fitted effect of over 55% in size)
# Summary of the method: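 Compound-exposed HCT-116 (p53RE-bla) cells, 4,000 per well, were kept 16 h at 37 C following a 5 h preincubation. Cell number was estimated from total ATP by CellTiter-Glo luminescence read after 30 min at room temperature.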
# [18] = target: Nuclear receptor subfamily 1 group I member 2 (Rattus norvegicus) (UniProt Q9R1A7); assay: qHTS assay for small molecule activators of the rat pregnane X receptor (rPXR) signaling pathway (AID 651751; call rule not given here); settings: rPXR reporter cells, luciferase (One-Glo), 24 h
# [19] = target: Peroxisome proliferator-activated receptor delta (Homo sapiens) (UniProt Q03181); assay: qHTS assay for small molecule agonists of peroxisome proliferator-activated receptor delta signaling (AID 588534)
# Summary of the method: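 Cells carrying a PPAR-delta beta-lactamase reporter were treated with compounds for 18 h at 37 °C in agonist mode. CCF4 fluorescence was read after 2 h; EC50 and efficacy from Hill fits.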
# [20] = qHTS assay for small molecule activators of the nuclear factor-kappa B (NF-kB) signaling pathway (AID 651749; active = well fitted activation curve with a large enough effect in the signal ratio; the % refers to the signal ratio; also: series mostly up to about 77 µM); settings: NF-kB-bla ME-180 cells, beta-lactamase FRET ratio, 16 h; activation: stronger effect = higher value
# Summary of the method: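 Screening used 2,000 ME-180 reporter cells per well exposed to pinned compound (23 nL) or DMSO; after 16 hr at 37C, beta-lactamase expression under NF-kB control was assessed through FRET.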
# Sequence of Peroxisome proliferator-activated receptor alpha (Homo sapiens) (Q07869 whole entry, looked up): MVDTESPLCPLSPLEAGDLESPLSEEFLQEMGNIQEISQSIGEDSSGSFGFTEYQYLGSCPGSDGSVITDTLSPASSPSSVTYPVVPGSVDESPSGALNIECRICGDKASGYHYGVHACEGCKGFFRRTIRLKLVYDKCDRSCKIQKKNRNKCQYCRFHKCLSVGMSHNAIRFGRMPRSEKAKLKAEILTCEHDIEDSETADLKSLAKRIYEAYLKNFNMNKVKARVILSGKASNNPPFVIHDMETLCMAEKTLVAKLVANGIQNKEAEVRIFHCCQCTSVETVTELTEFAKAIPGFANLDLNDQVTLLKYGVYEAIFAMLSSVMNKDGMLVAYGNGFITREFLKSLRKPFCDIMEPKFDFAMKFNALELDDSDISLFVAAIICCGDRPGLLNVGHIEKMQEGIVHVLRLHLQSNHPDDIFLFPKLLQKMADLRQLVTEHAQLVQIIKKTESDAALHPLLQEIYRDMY
# Sequence of Estrogen receptor (Homo sapiens) (P03372 whole entry, looked up): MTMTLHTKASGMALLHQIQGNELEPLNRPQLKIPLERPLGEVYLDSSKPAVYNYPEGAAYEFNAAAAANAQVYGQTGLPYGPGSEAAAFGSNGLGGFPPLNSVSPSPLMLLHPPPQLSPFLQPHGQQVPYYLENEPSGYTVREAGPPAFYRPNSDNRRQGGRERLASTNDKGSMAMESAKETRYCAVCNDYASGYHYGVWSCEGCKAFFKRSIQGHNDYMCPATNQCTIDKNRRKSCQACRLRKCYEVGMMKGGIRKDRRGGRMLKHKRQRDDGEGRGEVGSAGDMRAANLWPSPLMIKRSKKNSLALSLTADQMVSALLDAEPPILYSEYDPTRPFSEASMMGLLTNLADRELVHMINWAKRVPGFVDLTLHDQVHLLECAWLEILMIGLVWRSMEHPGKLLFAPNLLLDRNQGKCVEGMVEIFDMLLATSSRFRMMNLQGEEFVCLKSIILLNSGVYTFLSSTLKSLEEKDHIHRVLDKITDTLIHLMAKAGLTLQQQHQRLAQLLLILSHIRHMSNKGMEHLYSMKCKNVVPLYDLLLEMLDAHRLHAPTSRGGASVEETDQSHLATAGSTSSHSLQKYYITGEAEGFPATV
# Sequence of Retinoic acid receptor RXR-alpha (Homo sapiens) (P19793 whole entry, looked up): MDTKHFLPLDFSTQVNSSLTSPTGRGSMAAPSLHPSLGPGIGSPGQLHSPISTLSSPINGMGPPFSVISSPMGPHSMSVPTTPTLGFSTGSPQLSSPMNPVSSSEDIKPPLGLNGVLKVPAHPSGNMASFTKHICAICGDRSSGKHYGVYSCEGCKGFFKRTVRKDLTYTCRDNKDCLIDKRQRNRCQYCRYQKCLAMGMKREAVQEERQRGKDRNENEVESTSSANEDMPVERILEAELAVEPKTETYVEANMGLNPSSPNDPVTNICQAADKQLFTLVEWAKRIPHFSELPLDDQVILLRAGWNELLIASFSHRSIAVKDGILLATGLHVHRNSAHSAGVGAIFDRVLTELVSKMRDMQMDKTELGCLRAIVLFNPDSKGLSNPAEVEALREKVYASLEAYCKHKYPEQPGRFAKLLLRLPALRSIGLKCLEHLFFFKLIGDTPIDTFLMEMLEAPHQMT
# Sequence of Vitamin D3 receptor (Homo sapiens) (P11473 whole entry, looked up): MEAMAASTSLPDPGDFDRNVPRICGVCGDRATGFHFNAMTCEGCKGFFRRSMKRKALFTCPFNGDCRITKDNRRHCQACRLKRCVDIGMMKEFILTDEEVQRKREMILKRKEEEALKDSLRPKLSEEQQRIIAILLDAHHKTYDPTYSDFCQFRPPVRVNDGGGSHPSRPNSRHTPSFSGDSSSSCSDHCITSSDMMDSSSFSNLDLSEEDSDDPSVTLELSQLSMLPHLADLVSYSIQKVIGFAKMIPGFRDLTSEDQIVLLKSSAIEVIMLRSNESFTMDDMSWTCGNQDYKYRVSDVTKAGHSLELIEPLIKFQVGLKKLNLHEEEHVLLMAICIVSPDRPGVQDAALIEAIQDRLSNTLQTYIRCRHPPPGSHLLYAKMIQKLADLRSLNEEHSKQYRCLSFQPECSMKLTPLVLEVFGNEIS
# Sequence of Peroxisome proliferator-activated receptor gamma (Homo sapiens) (P37231 whole entry, looked up): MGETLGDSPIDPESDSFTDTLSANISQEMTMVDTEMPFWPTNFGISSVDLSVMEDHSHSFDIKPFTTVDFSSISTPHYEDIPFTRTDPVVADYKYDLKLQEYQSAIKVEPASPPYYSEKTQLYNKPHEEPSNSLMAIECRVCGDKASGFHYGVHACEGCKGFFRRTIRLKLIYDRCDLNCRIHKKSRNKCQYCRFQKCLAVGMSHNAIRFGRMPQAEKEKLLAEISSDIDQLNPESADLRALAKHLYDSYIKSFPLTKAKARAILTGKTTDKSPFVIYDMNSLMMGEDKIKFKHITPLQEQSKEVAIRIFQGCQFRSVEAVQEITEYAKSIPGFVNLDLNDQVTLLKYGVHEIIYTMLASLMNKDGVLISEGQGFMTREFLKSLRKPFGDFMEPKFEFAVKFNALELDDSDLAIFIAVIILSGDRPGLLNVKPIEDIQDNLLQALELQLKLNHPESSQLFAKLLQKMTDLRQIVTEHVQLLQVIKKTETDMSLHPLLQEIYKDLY
# Sequence of Peroxisome proliferator-activated receptor delta (Homo sapiens) (Q03181 whole entry, looked up): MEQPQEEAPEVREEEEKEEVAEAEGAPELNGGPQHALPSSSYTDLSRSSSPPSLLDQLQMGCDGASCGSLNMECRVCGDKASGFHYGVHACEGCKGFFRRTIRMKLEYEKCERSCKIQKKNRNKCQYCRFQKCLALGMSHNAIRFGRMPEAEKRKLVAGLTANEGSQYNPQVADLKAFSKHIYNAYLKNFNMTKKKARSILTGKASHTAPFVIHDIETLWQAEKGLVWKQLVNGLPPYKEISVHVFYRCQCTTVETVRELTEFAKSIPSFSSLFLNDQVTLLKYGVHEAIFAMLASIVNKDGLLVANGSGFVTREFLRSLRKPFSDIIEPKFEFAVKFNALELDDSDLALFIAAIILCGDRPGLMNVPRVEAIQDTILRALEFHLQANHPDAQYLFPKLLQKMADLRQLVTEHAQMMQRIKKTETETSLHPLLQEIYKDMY
# Sequence of Thyroid hormone receptor beta (Homo sapiens) (P10828 whole entry, looked up): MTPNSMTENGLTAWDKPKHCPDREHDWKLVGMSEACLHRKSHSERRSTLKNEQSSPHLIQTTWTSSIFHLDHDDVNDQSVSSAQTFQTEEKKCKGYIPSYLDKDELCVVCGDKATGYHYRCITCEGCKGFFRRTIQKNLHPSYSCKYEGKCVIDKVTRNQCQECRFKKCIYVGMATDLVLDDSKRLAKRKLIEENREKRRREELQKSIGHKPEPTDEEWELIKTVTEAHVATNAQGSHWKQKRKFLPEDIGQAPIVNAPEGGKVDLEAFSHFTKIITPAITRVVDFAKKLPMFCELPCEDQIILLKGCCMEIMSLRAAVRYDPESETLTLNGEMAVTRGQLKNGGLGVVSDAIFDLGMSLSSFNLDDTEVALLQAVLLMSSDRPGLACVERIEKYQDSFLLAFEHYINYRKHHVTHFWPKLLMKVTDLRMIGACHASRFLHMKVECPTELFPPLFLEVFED
# Sequence of Nuclear receptor subfamily 1 group I member 2 (Rattus norvegicus) (Q9R1A7 whole entry, looked up): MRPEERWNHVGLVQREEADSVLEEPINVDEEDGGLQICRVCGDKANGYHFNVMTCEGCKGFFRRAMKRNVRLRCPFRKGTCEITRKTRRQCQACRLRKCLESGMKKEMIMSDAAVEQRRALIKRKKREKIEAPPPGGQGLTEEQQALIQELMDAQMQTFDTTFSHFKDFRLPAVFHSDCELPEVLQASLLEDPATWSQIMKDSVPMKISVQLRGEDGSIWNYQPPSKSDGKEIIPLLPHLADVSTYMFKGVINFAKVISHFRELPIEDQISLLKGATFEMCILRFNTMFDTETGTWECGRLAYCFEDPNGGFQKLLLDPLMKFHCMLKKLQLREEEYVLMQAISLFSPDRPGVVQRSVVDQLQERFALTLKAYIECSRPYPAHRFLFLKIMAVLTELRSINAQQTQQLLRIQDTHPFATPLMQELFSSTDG
Compound,Potency [1],Potency [2],Potency [3],Potency [4],outcome [5],max response [6],Potency [7],Potency [8],max response [9],max response [10],activation [11],activation [12],max response [13],Potency [14],max response [15],max response [16],Potency [17],max response [18],outcome [19],activation [20]
COc1ccc(C(O)(c2cncnc2)C2CC2)cc1 (centres undefined),inactive,inactive,inactive,inactive,inactive,-7.16%,inactive,inactive,8.99%,1.16% (inactive),-2.74% (inactive),-0.591% (inactive),-2.81% (inactive),inactive,-13.4% (inactive),-5.84% (inactive),inactive,3.59% (inactive),–,–
CCN(CC)C(=O)C(C)Oc1cccc2ccccc12 (centres undefined),inactive,inactive,inactive,–,–,5.95%,inactive,inactive,-20.3%,-6.13% (inactive),-0.234% (inactive),1.45% (inactive),0.442% (inactive),inactive,-4.78% (inactive),–,inactive,–,inactive,–
COCC(=O)N(c1c(C)cccc1C)[C@H](C)C(=O)OC,inactive,inactive,inactive,inactive,inactive,-8.28%,inactive,–,-4.91%,-14.1% (inactive),-0.822% (inactive),1.21% (inactive),-0.29% (inactive),inactive,-2.34% (inactive),-1.89% (inactive),inactive,-0.694% (inactive),inactive,–
CN(C)c1nc(=O)n(C2CCCCC2)c(=O)n1C,inactive,inactive,inactive,inactive,inactive,-8.9%,inactive,inactive,-2.46%,-11.2% (inactive),–,0.25% (inactive),0.605% (inactive),inactive,8.36% (inactive),-6.56% (inactive),inactive,1.22% (inactive),inactive,–
CCOP(=O)(O)C(N)=O,inactive,inactive,inactive,inactive,inactive,-12.7%,inactive,inactive,-9.11%,-9.79% (inactive),–,-2.02% (inactive),-1.31% (inactive),inactive,-6.84% (inactive),–,inactive,-2.01% (inactive),inactive,–
O=C(NC(=O)c1c(F)cccc1F)Nc1ccc(OC(F)(F)C(F)OC(F)(F)F)c(Cl)c1 (centres undefined),inactive,inactive,inactive,inactive,inactive,-12.6%,inactive,–,-11.8%,-13% (inactive),–,1.49% (inactive),0.139% (inactive),inactive,-4.81% (inactive),-16.7% (inactive),inactive,1.96% (inactive),inactive,1.61% (inactive)
CCCCC(CC)CO[N+](=O)[O-] (centres undefined),inactive,inactive,inactive,inactive,inactive,-0.882%,inactive,inactive,-8.14%,3.31% (inactive),-4.18% (inactive),2.43% (inactive),-0.348% (inactive),inactive,-12.3% (inactive),–,inactive,1.62% (inactive),inactive,–
CCCN(CC)CC1COC2(CCC(C(C)(C)C)CC2)O1 (centres undefined),inactive,inactive,–,inactive,inactive,-11.3%,inactive,inactive,-13.8%,-5.06% (inactive),-4.98% (inactive),-1.94% (inactive),0.269% (inactive),inactive,-11.5% (inactive),-13.1% (inactive),inactive,-3.48% (inactive),inactive,-1.56% (inactive)
CCOS(=O)(=O)OCC,inactive,inactive,inactive,inactive,inactive,-16.7%,inactive,inactive,-7.24%,4.62% (inactive),-2.08% (inactive),-0.0167% (inactive),-1.06% (inactive),inactive,-6.17% (inactive),1.11% (inactive),inactive,3.38% (inactive),inactive,–
Clc1ccc(C(Cl)(Cl)Cl)cc1,inactive,inactive,inactive,–,–,-6.16%,inactive,–,-19.4%,-3.2% (inactive),-4.01% (inactive),0.701% (inactive),-0.649% (inactive),inactive,-2.36% (inactive),-0.236% (inactive),inactive,2.13% (inactive),–,–
Clc1ccc([C@@]2(Cn3cncn3)C[C@H](Br)CO2)c(Cl)c1,inactive,–,inactive,–,–,-2.9%,14.1 µM (active),inactive,-6.47%,-7.83% (inactive),0.484% (inactive),1.22% (inactive),0.534% (inactive),inactive,-1.58% (inactive),–,inactive,–,–,-1.71% (inactive)
